Screening results from PubChem BioAssay.
An excerpt weighted towards active compounds, which were near 9.4% of everything screened.
Rab9 promoter act: activators of Rab9 promoter; Huh7 Rab9 promoter-luciferase reporter, luminescence, 24 h; Potency, µM (titrated, usually from 9.22 µM), without a hit: at the top dose activation, negative = inhibition, most hits filed as activators; 320,000 compounds, 2.8% hits; AID 485297; also: % of control where 0% means no effect; nearly all actives have a fitted effect of over 60% in size
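Luminescence from Amplite-detected luciferase (10 minutes, ambient) reports Rab9 promoter activation. Before that, stable Rab9-luciferase Huh7 cells (1500/well, reduced-serum OP-MEM I plus 10% FBS) were exposed to compound for 24 hours at 37C.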
ELG1 genotox: induces genotoxicity in HEK293T cells with luciferase-tagged ELG1; Potency, µM (doses to about 46 µM), inactives show at the top dose activity change, positive = activation, usual class: activators; 330,000 compounds, 1.3% hits; HEK293T ELG1-luciferase reporter, luminescence, 16 h; AID 504466; also: % of control where 0% means no effect; nearly all actives have a fitted effect of over 60% in size
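16 hr compound incubation (37 °C, 5% CO2) of HEK293T cells carrying luciferase-tagged ELG1; luciferase then measured by ONE-Glo luminescence after 30 min at RT.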
ELG1 DNA repair: ELG1-dependent DNA repair inhibition. 330,000 compounds, 2.3% hits. HEK293T ELG1-luciferase reporter, luminescence, 16 h; DNA damage induced by 5-fluorouridine. Potency, µM (series often up to 46.1 µM), for inactives: at the highest dose activity change, negative = inhibition, usual class: inhibitors; also: % is scaled to controls: 0 for no effect and ±100 for the full control effect; nearly all actives have a fitted effect of over 55% in size
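HEK293T cells expressing luciferase-tagged ELG1 (2,000/well) received 5-Fluorouridine plus compound or DMSO for 16 hr at 37 °C. Luciferase was read by ONE-Glo luminescence after 30 min at room temperature.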
SMN2 splice enh: enhancers of SMN2 splice variant expression; Potency, µM (doses to about 46.1 µM), for the others: at the highest dose activity change, positive = activation, most hits filed as activators; HEK293 SMN2-luciferase splicing reporter, luminescence, 30-36 h; 210,000 compounds, 2.8% hits; also: % of control where 0% means no effect; nearly all actives have a fitted effect of over 55% in size
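HEK293 cells carry an SMN2 […]–luciferase reporter in which exon 7 inclusion puts luciferase in frame. Cells were plated 10-12 h before compound addition, then incubated 30-36 h at 37C. ONE-Glo luminescence was read; sodium butyrate at 4.5 mM final served as control.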
NPC1 promoter act: activates the NPC1 promoter; 320,000 compounds, 2.4% hits; Huh7 NPC1 promoter luciferase reporter, 24 h; Potency, µM (doses to about 9.22 µM), inactives show at the highest dose activation, hits mostly activators; AID 485313; also: % of control where 0% means no effect; nearly all actives have a fitted effect of over 60% in size
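Luminescence read-out of NPC1 promoter-driven luciferase in stably transfected Huh7 cells; compounds delivered in DMSO and left 24 h at 37C, 5% CO2, qHTS titration format.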
FLuc modulator: firefly luciferase modulation, counter-screen for miR-21 project | P08659 | purified FLuc, Km substrates, luminescence inhibition | Potency, µM (doses to about 57.5 µM), inactives show at the highest dose activity change, negative = inhibition, most hits filed as inhibitors | 360,000 compounds, 6.9% hits | AID 588342;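 also: plate controls were vehicle for no effect and reference inhibitor for full effect; nearly all actives have a fitted effect of over 55% in size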
Target sequence (P08659 whole entry, looked up): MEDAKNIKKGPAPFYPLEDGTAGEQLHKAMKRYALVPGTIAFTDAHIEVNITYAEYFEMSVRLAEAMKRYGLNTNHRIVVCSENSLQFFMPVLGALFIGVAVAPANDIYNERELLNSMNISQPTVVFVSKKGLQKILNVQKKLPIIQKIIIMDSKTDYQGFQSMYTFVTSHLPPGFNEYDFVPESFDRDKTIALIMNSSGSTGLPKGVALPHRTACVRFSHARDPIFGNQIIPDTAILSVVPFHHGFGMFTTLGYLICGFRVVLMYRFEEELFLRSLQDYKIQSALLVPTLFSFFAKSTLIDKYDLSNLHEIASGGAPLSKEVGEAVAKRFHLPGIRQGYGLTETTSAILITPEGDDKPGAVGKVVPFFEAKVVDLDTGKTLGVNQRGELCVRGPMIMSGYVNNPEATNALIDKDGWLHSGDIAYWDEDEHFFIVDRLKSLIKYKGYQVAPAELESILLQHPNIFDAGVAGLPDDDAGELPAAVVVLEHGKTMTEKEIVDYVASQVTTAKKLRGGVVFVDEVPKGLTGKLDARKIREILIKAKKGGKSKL
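Biochemical qHTS of compounds, final roughly 60 µM downward over six points, against 10 nM purified firefly luciferase using Km concentrations of substrates (10 uM D-luciferin, 10 uM ATP) in Tris acetate pH 7.5 buffer; luminescence output.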
Starred values were filed as active, the others as inactive; [ ] = another dose, or the depositor's remark. Calls follow the shape of the dose curve; as a rule, active = well fitted curve in the direction sought with a large enough effect; inconclusive = small, poorly fitted or top-dose-only effect, or another doubt; inactive = no such curve, though single readings can be large; an effect the other way counts as inactive or inconclusive. Potency is read from the fitted curve at half-maximal effect.

For O=C(N/N=C/c1ccc(N2CCOCC2)cc1)c1cccs1 the results were Rab9 promoter act inconclusive, ELG1 genotox inconclusive, ELG1 DNA repair inconclusive, SMN2 splice enh 11µM*, NPC1 promoter act 2.8µM* and FLuc modulator 8.5µM*.
Screening C/C(CC(=O)Nc1ccccn1)=N\NC(=O)c1ccccc1O returned Rab9 promoter act 2%, ELG1 genotox 16µM*, ELG1 DNA repair inconclusive, NPC1 promoter act 1% and FLuc modulator 17µM*.
`CCCCc1nnc(NC(=O)CSc2nc(O)c(Cc3ccccc3)c(=O)[nH]2)s1` gave Rab9 promoter act -7%, ELG1 genotox 1%, ELG1 DNA repair 3%, SMN2 splice enh -50%, NPC1 promoter act -2% and FLuc modulator inconclusive.
CC(=O)Nc1nccc(-c2cc(-c3ccccc3)no2)n1 was read as Rab9 promoter act 2.2µM*, ELG1 genotox inconclusive, ELG1 DNA repair inconclusive, NPC1 promoter act 3.5µM* and FLuc modulator inconclusive.
C/C(=N\NC(=O)c1ccccc1)c1ccc(-n2ccnc2)cc1 was read as Rab9 promoter act 1%, ELG1 genotox 1%, ELG1 DNA repair inconclusive, NPC1 promoter act 1% and FLuc modulator -19%.
`COc1ccc(N(CC(=O)NCc2ccc3c(c2)OCO3)C(=O)c2csnn2)cc1` gave Rab9 promoter act 21%, ELG1 genotox 11%, ELG1 DNA repair inconclusive, NPC1 promoter act 17% and FLuc modulator -12%.
COc1cccc(/C=N/NC(=O)c2ccc(CN3c4cccc5cccc(c45)S3(=O)=O)cc2)c1 was read as Rab9 promoter act 0%, ELG1 genotox 2%, ELG1 DNA repair inconclusive, SMN2 splice enh -29%, NPC1 promoter act -4% and FLuc modulator 3%.
Clc1ccccc1Nc1nc2ccccc2o1 was read as Rab9 promoter act 0.79µM*, ELG1 genotox inconclusive, ELG1 DNA repair inconclusive, NPC1 promoter act inconclusive and FLuc modulator 1.7µM*.
Screening Cc1cccc(-n2nc(C(=O)c3ccco3)cc(-c3nc4ccccc4[nH]3)c2=N)c1 returned Rab9 promoter act -5%, ELG1 genotox -20%, ELG1 DNA repair 13µM*, SMN2 splice enh -99%, NPC1 promoter act -1% and FLuc modulator 0%.
For C/C(=N\NC(=O)OC(C)(C)C)c1ccc(-n2ccnc2)cc1 the results were Rab9 promoter act 1%, ELG1 genotox 0%, ELG1 DNA repair 6%, SMN2 splice enh 4%, NPC1 promoter act -1% and FLuc modulator -3%.
Screening CCOC(=O)c1csc(NC(=O)c2ccc(S(=O)(=O)N(C)C)cc2)n1 returned Rab9 promoter act 21%, ELG1 genotox -20%, ELG1 DNA repair 7.3µM*, SMN2 splice enh -30%, NPC1 promoter act 20% and FLuc modulator -4%.
Screening O=C(COc1ccccc1Br)NC(=O)NC1CCCC1 returned Rab9 promoter act 2.8µM*, ELG1 genotox inconclusive, ELG1 DNA repair inconclusive, NPC1 promoter act 27% and FLuc modulator 12µM*.
Screening CCn1ncc(/C=N\NC(=O)c2csc3ccccc23)c1C returned Rab9 promoter act -8%, ELG1 genotox inconclusive, ELG1 DNA repair inconclusive, SMN2 splice enh 23%, NPC1 promoter act -10% and FLuc modulator 11µM*.
CCCN(CC(=O)Nc1ccccc1OC)C(=O)c1cc(-c2ccccc2)nn1-c1ccccc1 was read as Rab9 promoter act -2%, ELG1 genotox -13%, ELG1 DNA repair 21µM* and NPC1 promoter act -1%.
CCOc1ccc(NC(=S)NC23CC4CC(CC(C4)C2)C3)cc1 was read as Rab9 promoter act 0%, ELG1 genotox 2%, ELG1 DNA repair 3%, NPC1 promoter act -1% and FLuc modulator -1%.
Nc1ccc(C(=O)N/N=C\c2cc(N=Nc3cccc4ccccc34)ccc2O)cc1 was read as Rab9 promoter act 1%, ELG1 genotox -7%, ELG1 DNA repair inconclusive, SMN2 splice enh -76%, NPC1 promoter act -7% and FLuc modulator 7.6µM*.
Screening COc1ccc(-n2c(=O)c(-c3cn(C)c4ccccc34)nc3cncnc32)cc1 returned SMN2 splice enh 0%.
